# Assay results published in PubChem BioAssay AID624481 (The Scripps Research Institute Molecular Screening Center, 2012).
# Active and inactive are the calls of the source. No stated cut-off is given here; in the data, active means inhibition above about 50%; inactive means the rest.
# Biological target: Prolyl endopeptidase-like (Mus musculus) (UniProt Q8C167)
# Experiment: purified PREPL inhibitors, PREPL inhibitor project, biochemical, gel-based competitive ABPP, fluorescence, HTS hits (AID 624481)
# Details: at 20 µM, hits give high values
# Chain of Prolyl endopeptidase-like (Mus musculus) (Q8C167 whole entry, looked up): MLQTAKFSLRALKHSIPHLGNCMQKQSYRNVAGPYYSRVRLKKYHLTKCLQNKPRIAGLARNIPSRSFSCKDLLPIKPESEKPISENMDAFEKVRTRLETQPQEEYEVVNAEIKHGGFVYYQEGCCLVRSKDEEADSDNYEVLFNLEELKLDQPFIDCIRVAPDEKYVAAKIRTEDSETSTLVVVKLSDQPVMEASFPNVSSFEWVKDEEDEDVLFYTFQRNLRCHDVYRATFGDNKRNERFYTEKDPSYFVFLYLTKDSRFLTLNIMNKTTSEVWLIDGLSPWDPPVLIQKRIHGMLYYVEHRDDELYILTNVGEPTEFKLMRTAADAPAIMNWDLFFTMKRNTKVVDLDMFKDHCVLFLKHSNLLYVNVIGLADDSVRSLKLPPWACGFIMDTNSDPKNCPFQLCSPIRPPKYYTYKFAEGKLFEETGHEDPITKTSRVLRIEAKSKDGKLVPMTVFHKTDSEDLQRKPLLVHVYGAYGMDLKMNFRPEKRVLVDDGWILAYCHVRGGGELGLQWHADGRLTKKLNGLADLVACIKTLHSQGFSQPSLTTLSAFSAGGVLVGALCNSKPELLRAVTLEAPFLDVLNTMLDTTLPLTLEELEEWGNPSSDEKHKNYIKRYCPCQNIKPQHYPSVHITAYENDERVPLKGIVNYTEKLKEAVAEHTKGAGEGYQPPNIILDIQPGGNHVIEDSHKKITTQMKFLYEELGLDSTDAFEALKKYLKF
row,Compound,inhibition
1,Nc1nn(-c2ccccc2)c(N)c1N=Nc1ccccc1F,-38% (inactive)
2,O=c1[nH]c2ccc(NCc3ccccc3OCc3ccc(Cl)cc3)cc2[nH]1,-43% (inactive)
3,CCN1CCN(c2ccc(NC(=O)COc3ccc(Cl)cc3C)cc2)CC1,-7% (inactive)
4,Cc1ccn2c(Nc3ccc4c(c3)OCO4)c(-c3ccccn3)nc2c1,-41% (inactive)
5,COc1cc2nc(Nc3ccc(C)c(C)c3)nc(N)c2cc1OC,0% (inactive)
6,CCC(=O)N1CCN(c2ccc(NC(=O)COc3cccc(C)c3C)cc2)CC1,-49% (inactive)
7,CN1CCN(c2ccc(NC(=O)COc3cccc4ccccc34)cc2)CC1,15% (inactive)
8,CNc1oc(-c2ccccc2Cl)nc1P(=O)(c1ccccc1)c1ccccc1,10% (inactive)
9,CC[C@@H](C)[C@@H]1CN([C@@H](CN2CCC[C@H]2CN2C(N)=NC[C@H]2C(C)C)C(C)C)C(=N)N1CCc1ccc(Cl)c(Cl)c1,-64% (inactive)
10,COc1ccc(NCc2nn(CC(=O)c3ccc(Br)cc3)c3[n+]2CCCCC3)cc1,-48% (inactive)
11,Cc1ccc(-c2csc(=Nc3cccnc3)n2CCCn2ccnc2)cc1C,-52% (inactive)
12,O=C(CSc1cccc(C(F)(F)F)c1)Nc1ccc(N2CCOCC2)cc1,-35% (inactive)
13,C#CCOCCOCCOCCNc1nc(N2CCN(C(=O)[C@H]([C@@H](C)CC)n3cc([C@@H](N)Cc4ccc(O)cc4)nn3)CC2)nc(N2CCN(C(=O)[C@H](Cc3cc4ccccc4[nH]3)n3cc([C@@H](N)CC(C)C)nn3)CC2)n1,-105% (inactive)
14,Nc1cc([N+](=O)[O-])cc2oc(-c3ccccc3)cc12,-25% (inactive)
15,COc1ccccc1-[n+]1c(C)cc(/C=C2\Sc3ccccc3N2C)cc1C,-27% (inactive)
16,COc1ccc(N2CCN(c3nc4c(C)cccn4c(=O)c3/C=C(\C#N)C(N)=O)CC2)cc1,-53% (inactive)
17,CN(C)c1ccc(NC(=O)Cn2cc3c(n2)CCCC3)cc1,-22% (inactive)
18,Clc1ccc2nc(-c3ccccn3)c(Nc3ccc4c(c3)OCO4)n2c1,-49% (inactive)
19,Cc1cc(C)c2nc(C)cc(NN=Cc3ccc(O)cc3)c2c1,-1% (inactive)

row,Compound,inhibition
1,Clc1ccc(-c2csc(=Nc3cccnc3)n2CCCn2ccnc2)cc1Cl,-41% (inactive)
2,CCCOc1ccccc1-n1sc2c(c1=S)-c1cc(OC)cc3c1N(C(=O)C3=O)C2(C)C,-26% (inactive)
3,COc1ccc(Nc2nc(N3CCCC3)c3ccccc3n2)cc1,-50% (inactive)
4,C#CCOCCOCCOCCNc1nc(N2CCN(C(=O)[C@H](CCCCN)n3cc([C@@H](N)C(C)CC)nn3)CC2)nc(N2CCN(C(=O)[C@H](Cc3cc4ccccc4[nH]3)n3cc([C@@H](N)C(C)CC)nn3)CC2)n1 (stereo partly drawn),-33% (inactive)
5,COc1ccc(N2CCN(CCC(O)c3ccc4ccccc4c3)CC2)cc1 (stereo not drawn),-79% (inactive)
6,CN(C)c1ccc(N=C/C=C2\N(C)c3ccccc3C2(C)C)cc1,-78% (inactive)
7,O=C1c2c(O)ccc(O)c2C(=O)c2c(NCCNCCO)ccc(NCCNCCO)c21,-46% (inactive)
8,C[C@H](CO)N1C[C@H](C)[C@H](CN(C)Cc2ccccc2)Oc2c(NC(=O)Nc3ccc(F)cc3)cccc2C1=O,-56% (inactive)
9,COc1ccc(N2CCN(c3nc4c(c(=O)n(C)c(=O)n4C)n3Cc3ccccc3)CC2)cc1,-47% (inactive)
10,CC(C)n1cnc2c(NCc3ccccc3)cc(OCC3CCN(C)CC3)cc21,-49% (inactive)
11,CN(C)c1ccc(C(O)P(=O)(OCc2ccccc2)c2ccc(N(C)C)cc2)cc1 (stereo not drawn),-57% (inactive)
12,CN1CCN(c2ccc(NC(=O)COc3ccc(Cl)cc3Cl)cc2)CC1,-13% (inactive)
13,CC(=O)N1CCN(c2ccc(NC(=O)COc3ccc(Cl)cc3Cl)cc2)CC1,-20% (inactive)
14,COc1cccc(N=Nc2c(N)[nH]n3c(=O)c4c(nc23)CCCC4)c1,93% (active)
15,COCCCNC(=O)/C(C#N)=C/c1c(N2CCN(c3ccc(OC)cc3)CC2)nc2c(C)cccn2c1=O,-39% (inactive)
16,Cc1cccc(OCC(=O)Nc2ccc(N3CCN(C(=O)c4ccccc4)CC3)cc2)c1,-12% (inactive)
17,COc1ccc(CCNC(=O)c2cc3c(=O)n4cccc(C)c4nc3n(CCCN3CCOCC3)c2=N)cc1,-87% (inactive)
18,O=C(Nc1ccc2c(c1)OCCO2)c1cccc2nc3ccccc3nc12,-12% (inactive)
19,CN(C)c1ccc(C=NNC(=S)NCc2ccccc2)cc1,-20% (inactive)
